Our source for the growth inhibition values is PubChem BioAssay (NCI).

This is part of a sample that, as a whole, favours compounds with a hit. Of some 79,000 tested, about 15% had one in any assay. Values without a mark were called inactive. Active and inactive are the calls of the source. Cut-off read from the data, not from the text of the source: active = growth inhibition above about 70%; inactive = the rest.

The nature of the test: NCI Yeast Anticancer Drug Screen. Data for the mlh1 rad18 strain (AID 175). Conditions: S. cerevisiae mlh1 rad18 strain growth inhibition, stronger effect = higher value. Here is the method:
Growth inhibition of yeast strains with defined genetic alterations is measured as a screen for potential anti-cancer activity. Selected strains with alterations in DNA damage repair or cell cycle control were exposed to compounds and growth inhibition was measured relative to vehicle treated controls. The strain used in this assay is mlh1 rad18

[1] abbreviates: at 5.0 µM (retest, dose inferred, filed as 0.5).
Setting [2] is: at 50.0 µM (retest, dose inferred, filed as 5.0).

With `O=C1c2ccccc2CC(Br)c2ccccc21` (configuration not stated), the growth inhibition under setting [1] is 1%, the growth inhibition under setting [2] is 98% (active) and the growth inhibition (at 50.0 µM) is 97.7% (active).
The like results for `COc1ccc(C2=CCC3C4CC=C5CC(O)CCC5(C)C4CCC23C)s1` (configuration not stated) were, in that order, 19%, 75% (active) and 94.7% (active).
In the case of `O=S1(=O)c2ccccc2C(Br)C1Br` (configuration not stated), the growth inhibition was 56% under setting [1], 99% (active) under setting [2] and 99.3% (active) (at 50.0 µM).
In the case of `CSCCC(NC(=O)C(CCSC)NS(=O)(=O)Cc1ccccc1)C(=O)O` (configuration not stated), the growth inhibition was -4% under setting [1], -5% under setting [2] and 99.2% (active) (at 50.0 µM).
The like results for `O=C(CBr)C1(Br)CCN(Cc2ccccc2)CC1` were, in that order, 30%, 99% (active) and 99.6% (active).
For the compound `Nc1ccc(O)c(=O)cc1`, the growth inhibition was -2% under setting [1], 15% under setting [2] and 59.9% (at 50.0 µM).
For `CC1(C)CC(=O)C2=C(C1)OC1=C(CC(C)(C)CC1=O)C2c1ccccc1[N+](=O)[O-]` (configuration not stated), the growth inhibition under setting [1] was 24%, the growth inhibition under setting [2] is 27% and the growth inhibition (at 50.0 µM) is -17.1%.
The like results for `Cc1cn(C2OC(CO)C(O)C(O)C2N)c(=O)[nH]c1=O` (configuration not stated) were, in that order, -4%, -3% and 92.5% (active).
The like results for `CCCCCCCCCCCCCCCC(=O)N1CC[N+](C)(C)CC1` were, in that order, -34%, 99% (active) and 99.5% (active).
The matching figures for `CC(C)OP(=O)(CCCCCCCCC/C=C/c1ccc2c(c1)OCCOCCOCCOCCO2)OC(C)C`: 24%, 99% (active) and 98.1% (active).
On to `CC(=O)N=C1N(/C=C2\C(=O)Oc3ccccc3C2=O)C(=O)/C(=C/c2ccc(Cl)cc2Cl)N1C`, for which the growth inhibition runs as follows: under setting [1], -4%; under setting [2], 91% (active); (at 50.0 µM) 91.6% (active).
The matching figures for `COC1OC(CI)C(OC(c2ccccc2)(c2ccccc2)c2ccccc2)C(OC(c2ccccc2)(c2ccccc2)c2ccccc2)C1OC(c1ccccc1)(c1ccccc1)c1ccccc1` (configuration not stated): -17%, 11% and 95.9% (active).
Turning to `C=CC(=O)Oc1ccccc1/C=C/C(=O)CCCCCC`, the growth inhibition under setting [1] was 4%, the growth inhibition under setting [2] was 95% (active) and the growth inhibition (at 50.0 µM) was 96% (active).
The like results for `ClCc1nc2ccccc2c2ccccc12` were, in that order, 12%, 43% and 83.5% (active).
